In the library only some 2.4% were active in any assay of this set; here they are far more common.
Arbovirus inh: arbovirus infection inhibition | inhibition, % at 10 µM | arbovirus infection cell-based antiviral screen | 200,000 tested, 0.37% active; in the data active = inhibition above about 30%
Hck-Nef inh: inhibitors of human Hck kinase activated by Nef; P08631; 220,000 tested, 0.68% active; Recombinant Hck-YEEI plus Nef, Z-Lyte FRET kinase assay; inhibition, % at 20 µM;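 active = Hck-Nef kinase inhibition above about 50%, limit read from the data; inactive = inhibition below that limit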
EP2 antag: EP2 receptor (human) inhibition; P43116; C6 glioma cells expressing human EP2, cAMP TR-FRET; cells stimulated with saturating PGE2; inhibition, % at 25 µM; 260,000 tested, 0.52% active; AID 1422;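 active = percent inhibition above 40 after rounding to a whole number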;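 also: rat C6 glioma host cells with rolipram phosphodiesterase inhibitor present; the protocol text gives 20 µM as final concentration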
EP2 mod: modulators of human EP2 prostaglandin E2 receptor. P43116. EP2-expressing cells, cAMP HTRF FRET, PGE2 co-stimulation. induction, % at 25 µM. 260,000 tested, 0.83% active;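 active = compounds whose cAMP rise, as percent of the full-agonist control response, exceeds 60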;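 also: rat C6 glioma line stably carrying human EP2 under a CMV promoter; the protocol text gives 20 µM as final concentration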
p97 inhibitor: human p97 ATPase inhibition; inhibition, % at 8 µM; P55072; 220,000 tested, 0.42% active; recombinant p97 ATPase, Kinase-Glo ATP luminescence, 3 h; in the data active = inhibition above about 15%
Target sequence (P55072 whole entry, looked up): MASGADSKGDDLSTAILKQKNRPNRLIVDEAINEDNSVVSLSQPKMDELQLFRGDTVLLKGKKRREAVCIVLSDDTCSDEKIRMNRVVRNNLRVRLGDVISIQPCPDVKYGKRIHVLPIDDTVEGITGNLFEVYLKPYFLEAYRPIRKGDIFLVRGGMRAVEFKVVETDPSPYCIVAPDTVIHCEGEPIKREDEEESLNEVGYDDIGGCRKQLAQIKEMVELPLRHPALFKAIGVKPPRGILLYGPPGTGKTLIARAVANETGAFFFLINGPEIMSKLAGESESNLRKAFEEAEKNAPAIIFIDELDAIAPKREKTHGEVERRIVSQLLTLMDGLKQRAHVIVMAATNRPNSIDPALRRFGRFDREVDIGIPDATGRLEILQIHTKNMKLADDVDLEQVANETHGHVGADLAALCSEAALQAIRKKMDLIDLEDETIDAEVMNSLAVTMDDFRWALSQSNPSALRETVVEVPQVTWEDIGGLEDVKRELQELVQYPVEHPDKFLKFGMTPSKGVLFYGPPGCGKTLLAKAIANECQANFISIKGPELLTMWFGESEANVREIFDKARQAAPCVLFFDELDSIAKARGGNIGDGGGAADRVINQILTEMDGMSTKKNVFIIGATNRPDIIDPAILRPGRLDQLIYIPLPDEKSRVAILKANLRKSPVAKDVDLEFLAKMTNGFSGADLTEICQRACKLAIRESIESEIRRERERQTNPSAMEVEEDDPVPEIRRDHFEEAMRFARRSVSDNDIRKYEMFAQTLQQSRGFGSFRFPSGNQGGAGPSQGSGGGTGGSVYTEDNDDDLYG
A number is an active result; . = inactive; / = no result given; ! = a repeat was not active.

SMILES | Arbovirus inh | Hck-Nef inh | EP2 antag | EP2 mod | p97 inhibitor
S=C(NCc1ccccc1)N1CCn2cccc2C1c1cccnc1 (stereo unspecified) | 34 | . | . | . | .
CC(C)(C)c1c(Cl)c(O)c(-c2ccccc2)c(=O)n1-c1ccccc1 | 84.4 | . | . | . | .
O=C(/C=C/c1ccccc1)NCCc1c[nH]c2ccccc12 | / | / | 74.2 | . | /
Cn1c(C(=O)N(Cc2ccccc2)Cc2ccccn2)cc2sccc21 | . | . | . | . | .
CN1CCN(C(=S)c2ccc(Cl)cc2)CC1 | . | . | . | . | .
CCn1cc(CN2CCC3(CC2)NC(=O)c2ccccc2O3)c(C)n1 | / | / | . | . | /
COc1cc(C)c(C2C(C#N)=C(N)Oc3n[nH]c(C)c32)cc1OC (stereo unspecified) | / | / | . | . | /
Cn1cc(/C(Cc2ccccc2)=N\O)c2ccccc21 | . | . | . | 64 | .
Cc1nn(-c2ccc(Cl)cc2)c(=O)c2ccccc12 | . | . | . | . | .
COc1cc(CC(=O)N2CCC(c3ccncc3)CC2)cc(OC)c1OC | / | / | / | . | /
O=C(CSc1ncn(-c2ccccc2)n1)Nc1nc2ccccc2s1 | 40.0 | . | . | . | .
COc1ccc(-c2nc(N)c3ncn([C@H]4O[C@H](CO)[C@@H](O)[C@@H]4O)c3n2)cc1 | / | / | 52.0 | . | /
CC(NC(=O)C(c1ccccc1)C1CCCC1)c1nc(-c2cccnc2)n[nH]1 (stereo unspecified) | / | / | . | . | /
Cc1ccc2c(c1)sc(C)[n+]2CCCS(=O)(=O)[O-] | . | . | . | . | .
CC1(c2ccccc2)CC(c2ccccc2)=Nc2ccccc2N1 (stereo unspecified) | / | . | . | 88 | .
O=C(Nc1ccccc1C(=O)O)c1ccc(NC(=O)c2ccc(Br)o2)cc1 | 46 | . | . | . | .
CC(C)Sc1ncc(S(=O)(=O)c2ccccc2)c(=O)[nH]1 | . | . | . | . | .
CCOC(=O)c1c(NC(=O)c2cccs2)sc2c1CC(C)(C)OC2 | . | . | . | . | .
COc1cccc(C(=O)C(C#N)=C(SC)SC)c1 | / | . | . | . | .
Cn1ccnc1C1(O)CCN(CC(=O)N2c3ccccc3Sc3ccccc32)CC1 | / | / | / | . | /
CC(C)c1ccc(NC(=O)Cn2nc(-c3cccs3)cc(N)c2=O)cc1 | / | / | . | . | /
CCCC(c1nnnn1C1CCCCC1)N(Cc1ccco1)Cc1cc2cc(CC)ccc2[nH]c1=O (stereo unspecified) | / | / | . | 82.3 | /
O=C(CN1CC[n+]2c(-c3cccs3)csc21)c1ccc(Br)cc1 | . | . | . | . | .
COc1ccc(OC)c(C(c2nnnn2C2CCCC2)N2CCN(c3ccccc3F)CC2)c1 (stereo unspecified) | . | . | . | 65.8! | .
CCCC(=O)Nc1sc2c(c1C#N)CCCCC2 | . | . | . | . | .
SMILES | Arbovirus inh | Hck-Nef inh | EP2 antag | EP2 mod | p97 inhibitor
COc1cccc(C2C=C(c3ccc(Br)s3)Nc3ncnn32)c1OC (stereo unspecified) | . | . | 112.4 | . | .
COc1ccc([C@@H]2C[C@H](C(=O)NCc3cccs3)N(C)S(=O)(=O)N2)cc1OC | / | / | / | . | /
Cc1cc(C(F)(F)F)nn1CC(=O)NNC(=S)Nc1ccc(Cl)cc1 | . | . | 196.1 | . | .
CCCc1c(OCCCCc2nn[nH]n2)ccc(C(C)=O)c1O | 34.8! | . | . | . | .
C/C(=N\OCC(=O)Nc1ccc(F)c(F)c1F)c1cc2ccccc2o1 | . | . | . | . | .
CCN1C(=O)C=CC1=O | / | / | . | . | /
COc1cccc(-c2nc(SCC(=O)Nc3nc(-c4ccccc4)c(C)s3)[nH]c(=O)c2C#N)c1 | 57.6 | . | . | . | .
CCCOC(=O)C(C)Nc1n[nH]c(=S)[nH]c1=O (stereo unspecified) | / | / | 86.5 | . | /
O=C(NC1(c2ccc(F)cc2)CCCC1)c1cnn2cccnc12 | / | / | / | . | /
CC1CCCN(C(=O)c2cccc(S(=O)(=O)Nc3cc(C(F)(F)F)ccc3Cl)c2)C1 (stereo unspecified) | 42 | . | . | . | .
N#Cc1c(NC(=O)CSc2ncnc3sccc23)oc(-c2ccco2)c1-c1ccco1 | . | . | . | . | 15
COc1ccc(S(=O)(=O)N2CCN(c3ccccc3OC)CC2)cc1OC | 49 | . | . | . | .
COc1cc(OC)c2c(O)c3c(c(-c4c5c(c(O)c6c(OC)cc(OC)cc46)CO[C@@H](C)[C@H]5O)c2c1)[C@H](O)[C@H](C)OC3 | . | 51 | . | . | .
COC(=O)c1ccc(NC(=O)c2ccc(N(C)S(C)(=O)=O)cc2)cc1 | . | . | 113.0 | . | .
CCOc1ccc(C(=O)C2CCN(CC(=O)Nc3ccc(Br)cc3)CC2)cc1 | / | / | . | . | /
O=C(c1ccccc1)c1cc2ccc(O)cc2oc1=O | . | 69.3 | . | . | .
Cc1cccc2cc(C#N)c(N3CCCCC3)nc12 | / | / | . | 74 | /
CN1CCN(CC(=O)NCCc2ccc(F)cc2)CC1 | / | / | . | . | /
COc1ccc(C2(O)CCN(CC(=O)NC(C)C)CC2)cc1 | / | / | . | . | /
CCOc1ccc2[nH]c3c(N4CCc5ccccc5C4)ncnc3c2c1 | / | . | 44 | . | .
C=C(C)Cn1c(COc2ccccc2)nc2ccccc21 | / | / | . | 69 | /
CCCCCNc1nc2ccccc2nc1NS(=O)(=O)c1cccs1 | 32 | . | . | . | .
Cn1c(=O)c2c(SC3CCCC3)nc(CC(C)(C)C)nc2n(C)c1=O | / | . | / | / | .
CC(C)OCCCn1c(=NC(=O)c2ccncc2)c(C#N)cc2c(=O)n3ccccc3nc21 | . | 109 | . | . | .
COc1ccc(-c2ccc(C(c3c(C)[nH][nH]c3=O)c3c(C)[nH][nH]c3=O)o2)c([N+](=O)[O-])c1 | . | . | . | . | 15.0
SMILES | Arbovirus inh | Hck-Nef inh | EP2 antag | EP2 mod | p97 inhibitor
Cc1nc2cc(F)ccc2n1C1CCN(CC(=O)Nc2ccccc2F)CC1 | / | / | . | . | /
O=C1c2ccccc2C(Nc2ccc3c(c2)OCCO3)N1Cc1ccc2c(c1)OCO2 (stereo unspecified) | . | . | . | . | .
O=C(O)CCCCCNc1ncnc2sc3c(c12)CCC3 | / | / | . | . | /
Brc1cc2c(cc1Cn1c(-c3cncs3)nc3ccccc31)OCO2 | . | . | . | . | .
c1ccc(-c2csc3ncnc(NCCN4CCOCC4)c23)cc1 | . | . | . | . | .
COC(=O)/C(C)=C/CC12OC(C)(C)C3CC(C=C4C(=O)c5cc6c(c(CCC(C)(C)Cl)c5OC431)OC1(C)CCC(=C(C)C)C6C1)C2=O (stereo unspecified) | / | / | . | . | /
CC(SCCc1ccccn1)C(=O)O (stereo unspecified) | . | . | . | . | .
CC1(C)O[C@H]2[C@@H](O1)[C@@H](On1nnc3ccc(Cl)cc31)O[C@@H]2[C@@H]1COC(C)(C)O1 | / | / | 52.0 | . | /
COc1ccc(OC)c(CC(=O)N2CCCC(c3ncncc3-c3cc(C)no3)C2)c1 (stereo unspecified) | / | / | / | . | /
Cc1ccc(C)c2[nH]c(=O)c(CN(CC3CCCO3)C(=S)Nc3ccc(F)cc3)cc12 (stereo unspecified) | / | / | . | . | /
C=CCn1c(=O)c(C#N)cc2c(=O)n3ccccc3nc21 | . | 155 | . | / | .

Bioassay records from PubChem.
